# Many of the other results were omitted from the sample, so the strongest signals are more common in it than they were.
# B1: Epa1-NP-mutant-E227G (Candida glabrata), Q6VBJ0 (protein)
# chain: MILNPALFLNKCVCIYTTLILLLLTNGGYATSSNDISLASKDPTTFPLGCSPDITTPKKGLSMELYSYDFRKKGSYPCWDAAYLDPNYPRTGYKSHRLLAKVDGVTGNINFYYHATKGCTPQLGHLPASYNYPKPLTMTNFTMLLYGYFRPKVTGFHTFTISADDLLFVNFGAGNAFDCCRRDSSADHFGNYQAYAIWGSKTAKDELTVHLDAGVYYPIRLFYNNRGYDGALSFTFKTESNENTVSDFSEYFFSLDDTEEGCPGLISYDSSCASVKTSKIIGIDYHTETPNENLVPITKTIYHLGIPCTGTTTTPLCGSGFYDPLANKCVTINTSSTSSVTKTTSHTTSKEVSFHSSISSQKTLIPKSIPSPYGPIKSQSIPTEMETSSEISSSEYAFSDVISTPSHSPYTKKHSSLNSSSYTSTVIHSLTSYSISQGIFSTSLSEQNITSKSSTDKFSTATSMSNNITQSSIIISQFSTNNENYTTTSMHTSSDKISTETLNNSISTTTSILFSNSSTILKNNTTIISSDKDTHYHPVNPTIVCSTNKTEIICASITQPSISNSNNHWSSSVLKFNSTTVRSTLPSSAGSNETSINVPFSSSTESNTSTSSTSTSNSKMVRSTLPSSAGSNETSISVPFSSSTESNTSTSSTSTSNSKMVRSTLPSSAGSNETSINVPFSSSTESNTSTSSTSTSNSKTVRSTPFSSAGIIMTSLSQRNNKSASSYASSNSKCYNTADSCRKVHSTPSYLLTSSYTSEGVDYDCSLVSTKLKINDTNCVNNKHTTKSCLKTSVTTTIPTLEIKTARKSSSNTIGLHSYPTSSPNKSISSAPIIGYISSFKTIKTASPSYQTSDLTTITTITSLNNPGSTAVENTHESNDKSRKTSSNDISSKHSVIKETKDAVESSNKSHQTNTLKCSSIIIASSSHNSYESLGGTTLTLTLSKVYSPQNNDTLPFLEISEVNPSRTVLPESSKMMQYLTSTEERNKTARNTIATNIVSISTFHFEGEGNAIRMGYTQLLLMLIGIIVMNIGT
# What was measured:
# Experiment in all cases: glycan array binding signal (z-score within array); higher = stronger binding
# Conditions in all cases: glycan notation: IUPAC condensed, linker removed; mutation: E227G
# [1] = biological target: GalNAc3S(b1-4)[Fuc(a1-3)]GlcNAc
# Procedure, shortened: (§1)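 The Consortium for Functional Glycomics database supplied 3228 glycan arrays, of which those lacking an available protein sequence were dropped. The binding signal, a within-array Z-score, was averaged across arrays of the same protein sequence and across linkers. Negative scores can be read as non-binding.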
# Glc(a1-4)Glc = biological target: Glc(a1-4)Glc
# Procedure, shortened: as §1
# GlcA(b1-3)Gal = biological target: GlcA(b1-3)Gal
# Procedure, shortened: as §1
# [2] = biological target: GlcNAc(b1-2)Man(a1-3)[GlcNAc(b1-4)][GlcNAc(b1-2)Man(a1-6)]Man(b1-4)GlcNAc(b1-4)[Fuc(a1-6)]GlcNAc
# Procedure, shortened: as §1
# GlcNAc(b1-3)Gal(b1-4)Glc = biological target: GlcNAc(b1-3)Gal(b1-4)Glc
# Procedure, shortened: as §1
# [3] = biological target: GlcNAc(b1-3)Gal(b1-4)GlcNAc(b1-3)Gal(b1-4)GlcNAc(b1-2)Man(a1-3)[GlcNAc(b1-3)Gal(b1-4)GlcNAc(b1-3)Gal(b1-4)GlcNAc(b1-2)Man(a1-6)]Man(b1-4)GlcNAc(b1-4)[Fuc(a1-6)]GlcNAc
# Procedure, shortened: as §1
# [4] = biological target: GlcNAc(b1-3)Gal(b1-4)GlcNAc(b1-3)GalNAc
# Procedure, shortened: as §1
# [5] = biological target: GlcNAc(b1-3)Gal(b1-4)GlcNAc(b1-6)[GlcNAc(b1-3)]Gal(b1-4)GlcNAc
# Procedure, shortened: as §1
# [6] = biological target: GlcNAc(b1-4)Gal(b1-4)GlcNAc
# Procedure, shortened: as §1
# [7] = biological target: GlcNAc(b1-4)GlcNAc(b1-4)GlcNAc
# Procedure, shortened: as §1
# [8] = biological target: GlcNAc(b1-4)GlcNAc(b1-4)GlcNAc(b1-4)GlcNAc(b1-4)GlcNAc
# Procedure, shortened: as §1
# GlcNAc(b1-6)GalNAc = biological target: GlcNAc(b1-6)GalNAc
# Procedure, shortened: as §1
# [9] = biological target: Kdn(a2-3)Gal(b1-4)[Fuc(a1-3)]GlcNAc
# Procedure, shortened: as §1
# [10] = biological target: Man(a1-2)Man(a1-3)[Man(a1-2)Man(a1-6)]Man
# Procedure, shortened: as §1
# [11] = biological target: Man(a1-2)Man(a1-3)[Man(a1-6)]Man(a1-6)[Man(a1-2)Man(a1-3)]Man(b1-4)GlcNAc(b1-4)GlcNAc
# Procedure, shortened: as §1
# Man(a1-3)[Man(a1-6)]Man = biological target: Man(a1-3)[Man(a1-6)]Man
# Procedure, shortened: as §1
# [12] = biological target: Man(a1-3)[Man(a1-6)]Man(a1-6)[Man(a1-3)]Man
# Procedure, shortened: as §1
# Neu5Ac(a2-3)Gal = biological target: Neu5Ac(a2-3)Gal
# Procedure, shortened: as §1
# [13] = biological target: Neu5Ac(a2-3)Gal(b1-3)GlcNAc(b1-2)Man(a1-3)[Neu5Ac(a2-3)Gal(b1-3)GlcNAc(b1-2)Man(a1-6)]Man(b1-4)GlcNAc(b1-4)GlcNAc
# Procedure, shortened: as §1
# [14] = biological target: Neu5Ac(a2-3)Gal(b1-3)GlcNAc(b1-3)Gal(b1-4)GlcNAc
# Procedure, shortened: as §1
# [15] = biological target: Neu5Ac(a2-3)Gal(b1-4)GlcNAc
# Procedure, shortened: as §1
# [16] = biological target: Neu5Ac(a2-3)Gal(b1-4)GlcNAc(b1-2)Man(a1-3)[Neu5Ac(a2-3)Gal(b1-4)GlcNAc(b1-2)Man(a1-6)]Man(b1-4)GlcNAc(b1-4)GlcNAc
# Procedure, shortened: as §1
# [17] = biological target: Neu5Ac(a2-3)Gal(b1-4)GlcNAc(b1-3)Gal(b1-4)GlcNAc(b1-2)Man(a1-3)[Neu5Ac(a2-3)Gal(b1-4)GlcNAc(b1-3)Gal(b1-4)GlcNAc(b1-2)Man(a1-6)]Man(b1-4)GlcNAc(b1-4)GlcNAc
# Procedure, shortened: as §1
# [18] = biological target: Neu5Ac(a2-3)Gal(b1-4)[Fuc(a1-3)]GlcNAc(b1-3)Gal(b1-4)GlcNAc
# Procedure, shortened: as §1
# [19] = biological target: Neu5Ac(a2-3)Gal(b1-4)[Fuc(a1-3)]GlcNAc(b1-6)[Gal(b1-3)]GalNAc
# Procedure, shortened: as §1
# [20] = biological target: Neu5Ac(a2-3)[GalNAc(b1-4)]Gal(b1-4)GlcNAc
# Procedure, shortened: as §1
# [21] = biological target: Neu5Ac(a2-6)Gal(b1-4)GlcNAc(b1-2)Man(a1-3)[Gal(b1-4)GlcNAc(b1-2)Man(a1-6)]Man(b1-4)GlcNAc(b1-4)GlcNAc
# Procedure, shortened: as §1
# [22] = biological target: Neu5Ac(a2-6)Gal(b1-4)GlcNAc(b1-2)[Neu5Ac(a2-6)Gal(b1-4)GlcNAc(b1-4)]Man(a1-3)[GlcNAc(b1-4)][Neu5Ac(a2-6)Gal(b1-4)GlcNAc(b1-4)Man(a1-6)]Man(b1-4)GlcNAc(b1-4)GlcNAc
# Procedure, shortened: as §1
# Neu5Ac(a2-8)Neu5Ac = biological target: Neu5Ac(a2-8)Neu5Ac
# Procedure, shortened: as §1
# [23] = biological target: Neu5Ac(a2-8)Neu5Ac(a2-3)[Gal(b1-3)GalNAc(b1-4)]Gal(b1-4)Glc
# Procedure, shortened: as §1
# [24] = biological target: Neu5Ac(a2-8)Neu5Ac(a2-8)Neu5Ac
# Procedure, shortened: as §1
# [25] = biological target: Neu5Ac9Ac(a2-3)Gal(b1-3)GlcNAc
# Procedure, shortened: as §1
# [26] = biological target: Neu5Gc(a2-6)Gal(b1-4)GlcNAc
# Procedure, shortened: as §1
# [27] = biological target: Neu5Gc(a2-8)Neu5Ac(a2-3)Gal(b1-4)GlcNAc
# Procedure, shortened: as §1
binder,measurement,setting,value
B1,glycan array binding signal (z-score),[1],-0.117
same,glycan array binding signal (z-score),Glc(a1-4)Glc,-0.175
same,glycan array binding signal (z-score),GlcA(b1-3)Gal,-0.114
same,glycan array binding signal (z-score),[2],-0.217
same,glycan array binding signal (z-score),GlcNAc(b1-3)Gal(b1-4)Glc,-0.256
same,glycan array binding signal (z-score),[3],0.132
same,glycan array binding signal (z-score),[4],-0.16
same,glycan array binding signal (z-score),[5],-0.203
same,glycan array binding signal (z-score),[6],-0.157
same,glycan array binding signal (z-score),[7],-0.161
same,glycan array binding signal (z-score),[8],-0.177
same,glycan array binding signal (z-score),GlcNAc(b1-6)GalNAc,-0.071
same,glycan array binding signal (z-score),[9],-0.097
same,glycan array binding signal (z-score),[10],-0.26
same,glycan array binding signal (z-score),[11],-0.291
same,glycan array binding signal (z-score),Man(a1-3)[Man(a1-6)]Man,-0.126
same,glycan array binding signal (z-score),[12],-0.162
same,glycan array binding signal (z-score),Neu5Ac(a2-3)Gal,-0.003
same,glycan array binding signal (z-score),[13],0.018
same,glycan array binding signal (z-score),[14],-0.256
same,glycan array binding signal (z-score),[15],-0.195
same,glycan array binding signal (z-score),[16],-0.236
same,glycan array binding signal (z-score),[17],-0.191
same,glycan array binding signal (z-score),[18],-0.14
same,glycan array binding signal (z-score),[19],-0.043
same,glycan array binding signal (z-score),[20],-0.209
same,glycan array binding signal (z-score),[21],-0.187
same,glycan array binding signal (z-score),[22],-0.059
same,glycan array binding signal (z-score),Neu5Ac(a2-8)Neu5Ac,-0.302
same,glycan array binding signal (z-score),[23],0.176
same,glycan array binding signal (z-score),[24],-0.128
same,glycan array binding signal (z-score),[25],-0.253
same,glycan array binding signal (z-score),[26],-0.199
same,glycan array binding signal (z-score),[27],-0.226

# — the supplement of paper PMC8728848
